{"source": "PubChem BioAssay AID1159580", "about": "(chemical genetic matrix, 2015)", "experiment": "chemical genetic growth profiling, strain panel (AID 1159580);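 also: tested at 20 µM; growth read once vehicle control cultures reached saturation at 30 °C; 1 = growth at the plate median or of vehicle wells; lower values mean less growth of the strain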", "settings": "S. cerevisiae deletion strains, growth OD", "note": "In all, about 5,500 compounds went through this assay and about 2,000 (36%) were called active. Roughly 18% stayed inconclusive and do not appear here. The list shows a part of the results. A number with no mark means an inactive call. Rule as the data show it: active = normalized growth mostly below about 0.91 (no sharp cut-off); inconclusive = no clear call, values can overlap the other calls; inactive = mostly above about 0.92."}
{"compound": "OC1(C(F)(F)F)CC(c2ccccc2)=NN1", "note": "(configuration not stated)", "values": [{"measurement": "normalized growth", "setting": "locus YAL013W, strain DEP1, hits give low values", "value": 0.974}, {"measurement": "normalized growth", "setting": "locus YBR229C, strain ROT2, hits give low values", "value": 0.968}, {"measurement": "normalized growth", "setting": "locus YCL061C, strain MRC1, hits give low values", "value": 0.978}, {"measurement": "normalized growth", "setting": "locus YDL101C, strain DUN1, hits give low values", "value": 0.987}, {"measurement": "normalized growth", "setting": "locus YDL134C, strain PPH21, hits give low values", "value": 0.984}, {"measurement": "normalized growth", "setting": "locus YDR150W, strain NUM1, hits give low values", "value": 0.949}, {"measurement": "normalized growth", "setting": "locus YEL061C, strain CIN8, hits give low values", "value": 1}, {"measurement": "normalized growth", "setting": "locus YGR078C, strain PAC10, hits give low values", "value": 0.972}, {"measurement": "normalized growth", "setting": "locus YHR030C, strain SLT2, hits give low values", "value": 1.08}, {"measurement": "normalized growth", "setting": "locus YHR087W, strain rtc3, hits give low values", "value": 0.967}, {"measurement": "normalized growth", "setting": "locus YJL187C, strain SWE1, hits give low values", "value": 1}, {"measurement": "normalized growth", "setting": "locus YJR043C, strain POL32, hits give low values", "value": 0.991}, {"measurement": "normalized growth", "setting": "locus YJR075W, strain HOC1, hits give low values", "value": 0.915}, {"measurement": "normalized growth", "setting": "locus YLR039C, strain RIC1, hits give low values", "value": 0.843}, {"measurement": "normalized growth", "setting": "locus YLR058C, strain SHM2 (second series), hits give low values", "value": 0.961}, {"measurement": "normalized growth", "setting": "locus YLR085C, strain ARP6, hits give low values", "value": 1.03}, {"measurement": "normalized growth", "setting": "locus YLR262C, strain YPT6, hits give low values", "value": "0.809 (active)"}, {"measurement": "normalized growth", "setting": "locus YML094W, strain GIM5, hits give low values", "value": 1}, {"measurement": "normalized growth", "setting": "locus YMR219W, strain ESC1, hits give low values", "value": 0.976}, {"measurement": "normalized growth", "setting": "locus YMR263W, strain SAP30, hits give low values", "value": 0.976}, {"measurement": "normalized growth", "setting": "locus YNL153C, strain GIM3, hits give low values", "value": 0.981}, {"measurement": "normalized growth", "setting": "locus YNL298W, strain CLA4 (second series), hits give low values", "value": 0.989}, {"measurement": "normalized growth", "setting": "locus YNL322C, strain KRE1, hits give low values", "value": 0.953}, {"measurement": "normalized growth", "setting": "locus YNR030W, strain Alg12, hits give low values", "value": 1}, {"measurement": "normalized growth", "setting": "locus YPL055C, strain LGE1, hits give low values", "value": 0.981}, {"measurement": "normalized growth", "setting": "locus YPL241C, strain CIN2, hits give low values", "value": 1.02}, {"measurement": "normalized growth", "setting": "locus YPR135W, strain CTF4, hits give low values", "value": 0.92}]}
